# FLuc modulator: inhibits or activates purified firefly luciferase, miR-21 counter-screen; 360,000 tested, 6.9% active; purified FLuc, Km substrates, luminescence inhibition; P08659; Potency, µM (highest dose often 57.5 µM), for inactives: at the highest dose activity change, negative = inhibition, actives largely listed as inhibitors;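 also: plate controls were vehicle for no effect and reference inhibitor for full effect; nearly all actives have a fitted effect of over 55% in size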
# Target sequence (P08659 whole entry, looked up): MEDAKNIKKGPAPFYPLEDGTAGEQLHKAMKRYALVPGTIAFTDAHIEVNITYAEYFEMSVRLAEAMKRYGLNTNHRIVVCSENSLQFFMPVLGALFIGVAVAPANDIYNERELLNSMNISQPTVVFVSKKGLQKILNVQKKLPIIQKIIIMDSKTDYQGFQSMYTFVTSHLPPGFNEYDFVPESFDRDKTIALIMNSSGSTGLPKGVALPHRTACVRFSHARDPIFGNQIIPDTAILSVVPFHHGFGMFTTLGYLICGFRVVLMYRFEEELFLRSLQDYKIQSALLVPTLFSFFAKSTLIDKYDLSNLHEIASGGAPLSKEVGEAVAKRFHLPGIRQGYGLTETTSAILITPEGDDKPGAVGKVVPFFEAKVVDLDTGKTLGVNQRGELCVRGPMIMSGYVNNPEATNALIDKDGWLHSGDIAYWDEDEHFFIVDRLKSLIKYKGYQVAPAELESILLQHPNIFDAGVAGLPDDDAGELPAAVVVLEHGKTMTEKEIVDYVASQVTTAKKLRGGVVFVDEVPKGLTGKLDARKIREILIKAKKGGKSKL
#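 Purified P. pyralis luciferase (10nM final) with 10uM D-luciferin and 10uM ATP (Km levels) in 50mM Tris acetate pH 7.5, 10mM Mg acetate, 0.01% Tween-20, 0.05% BSA; qHTS 6-point titration, ~60 µM downward; luminescence read.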
# SMN2 splice up: enhancers of SMN2 splice variant expression; 210,000 tested, 2.8% active; HEK293 SMN2-luciferase splicing reporter, luminescence, 30-36 h; Potency, µM (titrated, usually from 46.1 µM), for inactives: at the highest dose activity change, positive = activation, hits mostly activators; AID 1458; also: % of control where 0% means no effect; nearly all actives have a fitted effect of over 55% in size
#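 HEK293 cells carry an SMN2 minigene-luciferase reporter in which exon 7 inclusion puts luciferase in frame. Cells were seeded at 2000 cells/well, attached for 10-12 hours, then exposed to compounds for 30-36 hours at 37C before ONE-Glo luminescence.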
# ELG1 genotoxic: genotoxicity induction in ELG1-luciferase HEK293T cells; Potency, µM (titrated, usually from 46 µM), for the others: top-dose activity change, positive = activation, most hits filed as activators; 330,000 tested, 1.3% active; HEK293T ELG1-luciferase reporter, luminescence, 16 h; also: % of control where 0% means no effect; nearly all actives have a fitted effect of over 60% in size
#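 16 hr compound incubation (37 °C, 5% CO2) of HEK293T cells carrying luciferase-tagged ELG1; luciferase then measured by ONE-Glo luminescence after 30 min at RT.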
# NPC1 prom act: NPC1 promoter activation | AID 485313 | Huh7 NPC1 promoter luciferase reporter, 24 h | 320,000 tested, 2.4% active | Potency, µM (doses to about 9.22 µM), for the others: top-dose activation, most hits filed as activators; also: % of control where 0% means no effect; nearly all actives have a fitted effect of over 60% in size
#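 In 1536-well qHTS, Huh7 cells harboring an NPC1 promoter–luciferase construct received compound for 24 h; activation was quantified by luminescence following luciferase reagent addition.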
# Rab9 promoter act: activates the Rab9 promoter. 320,000 tested, 2.8% active. Potency, µM (doses to about 9.22 µM), for the others: at the highest dose activation, negative = inhibition, actives largely listed as activators. Huh7 Rab9 promoter-luciferase reporter, luminescence, 24 h; also: % of control where 0% means no effect; nearly all actives have a fitted effect of over 60% in size
#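 Stable Rab9-luc Huh7, 1500 cells/well, 2 h settle; cmpd in DMSO, 24 h, 37 °C/5% CO2; luciferase reagent 10 min RT; luminescence.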
# * hit, by the source's call; ? = inconclusive; . = no result shown; [ ] = remark or other dose. A selection: hits, their analogues and other compounds. The true share with any hit is near 7.4%. Calls follow the shape of the dose curve; as a rule, active = well fitted curve in the direction sought with a large enough effect; inconclusive = small, poorly fitted or top-dose-only effect, or another doubt; inactive = no such curve, though single readings can be large; an effect the other way counts as inactive or inconclusive. Potency is read from the fitted curve at half-maximal effect.
SMILES,FLuc modulator,SMN2 splice up,ELG1 genotoxic,NPC1 prom act,Rab9 promoter act
CCOc1ccc(-c2nc(-c3cccnc3)no2)cc1OCC,?,-16%,9%,7%,1%
O=C(N/N=C\c1cccc(F)c1)c1ccc(-c2ccccc2)cc1,-2%,.,2%,19%,13%
O=C(NC1CCCCC1)c1ccc(-c2cccc([N+](=O)[O-])c2)o1,2.7µM*,.,2.1µM*,0.32µM*,0.4µM*
COc1ccccc1N1CCN(c2ncnc3c2cnn3-c2ccc(C)cc2)CC1,-17%,.,.,.,.
Cc1ccsc1C(=O)Nc1nc2ccccc2[nH]1,1.7µM*,.,1.2µM*,0.63µM*,0.35µM*
Cc1c(CC(=O)NCc2ccccc2Cl)c(=O)oc2cc(O)ccc12,21µM*,3%,.,.,.
COCC1CCN(Cc2nc(-c3ccc4c(c3)OCO4)no2)C1 (centres undefined),?,.,?,?,2.8µM*
COc1cc(/C=N/n2cnnc2)ccc1OCCOc1ccccc1,4%,-14%,5%,-3%,-2%
CC(=O)Oc1ccc(/C=N/NC(=S)Nc2ccccc2)cc1,?,11µM*,9.2µM*,3.2µM*,4µM*
O=C(NCc1ccco1)c1ccc(-c2cccc(Cl)c2)o1,?,.,?,13%,?
CCc1nc2c(oc3ccccc32)c(=O)[nH]1,?,6%,5%,24%,23%
O=C(Nc1ccc(F)cc1)NC1CCN(Cc2ccccc2)CC1,4%,-6%,-7%,-6%,-7%
Cc1cccc(NC(=O)COc2ccc3c(c2)CCC3)n1,11µM*,.,17%,25%,?
CC(NC(=O)c1ccc(NC2=NC3CS(=O)(=O)CC3S2)cc1)c1ccccc1 (centres undefined),1%,.,-2%,0%,2%
COc1cccc(/C=N/NC(=O)CNC(=O)C(c2ccccc2)c2ccccc2)c1O,4.8µM*,.,?,-36%,-7%
Cc1cc(NC(=O)c2ccc(Cl)cc2)ccc1NC(=O)c1ccccc1Cl,12µM*,.,-6%,4%,16%
O=C(COc1ccccc1)Nc1ccccc1Cl,15µM*,-11%,?,?,?
O=C(CSc1nnc2ccccn12)NCc1ccc2c(c1)OCO2,7%,-9%,4%,-1%,-8%
CCN(CC)S(=O)(=O)c1cccc(-c2cn3cc(C)ccc3n2)c1,4.8µM*,-29%,?,12%,16%
Nc1ccc(-c2nc3cc([N+](=O)[O-])ccc3o2)cc1,2.1µM*,.,15%,1.4µM*,1.1µM*
COc1cccc(/C=N/Nc2ncc(C)c(=O)[nH]2)c1OC,0%,.,10%,-3%,0%
CCOC(=O)c1csc(N)n1,0.85µM*,.,?,?,2.8µM*
CC(C)C[C@@H](CC(=O)N[C@@H](CCCN)CC(=O)N[C@@H]1CCCC[C@H]1C(=O)N[C@H](CC(=O)N[C@@H](CCC(=O)O)CC(=O)O)Cc1c[nH]c2ccccc12)NC(=O)[C@@H]1CCCC[C@H]1N,.,13%,.,.,.
Cc1ccc(-n2ncc3c(SCC(=O)NNC(=O)C(C)C)ncnc32)cc1,7.6µM*,.,8%,24%,13%[1.84 µM]
Cc1cc(C(=O)COc2cccc([N+](=O)[O-])c2)c(C)n1C1CC1,2.4µM*,.,?,2.2µM*,3.2µM*
SMILES,FLuc modulator,SMN2 splice up,ELG1 genotoxic,NPC1 prom act,Rab9 promoter act
COc1ccccc1-c1nnc(NC(=O)CSc2nncn2C)s1,0.76µM*,11µM*,6%,?,?
CCOc1ccc(C(=O)Nc2nnc(SCC(=O)NCC3CCCO3)s2)cc1OCC (centres undefined),?,.,13%,14%,12%
O=C(COC(=O)Cc1ccc(S(=O)(=O)N2CCOCC2)s1)Nc1ccc(OC(F)F)cc1,.,.,1%,.,.
Cc1[nH]c2ccccc2c1/C=N/NC(=O)c1cc(-c2ccccc2)n[nH]1,24µM*,.,-11%,-12%,-3%
O=C(Nc1ccc(C(=O)O)cc1)/C(=C\c1ccc2c(c1)OCO2)NC(=O)c1ccc(Br)o1,-12%,16%,4%,-1%,0%
O=C(O/N=C1\CCS(=O)(=O)c2sccc21)c1c(F)cccc1F,4.8µM*,-6%,-2%,-9%,-16%
NS(=O)(=O)c1ccc(-n2nncc2-c2ccco2)cc1,1%,.,1%,0%,-2%
Cc1cc(C)c(NC(=O)c2ncoc2-c2ccco2)c(C)c1,-2%,.,.,.,.
CCN1CCN(C(=O)CCc2nnc(CCc3ccccc3OC)o2)[C@@H](C)C1=O,1%,.,2%,-1%,-9%
O=[N+]([O-])c1ccccc1/C=C/C=N/N1CCCCC1,11µM*,16µM*,4.6µM*,?,2.2µM*
COc1ccc(-c2ccc(CNCc3ccccn3)o2)cc1Cl,?,.,8%,-4%,-3%
CC(C)Oc1ccc(C(=O)Nc2nc3ccccc3[nH]2)cc1,0.12µM*,.,?,?,?
Cc1ncn(-c2ccccc2O)c1C,.,-7%[9.22 µM],.,.,.
Cc1cc2nc(C3CCCN(C(=S)Nc4ccccc4C)C3)[nH]c2cc1C (centres undefined),3.4µM*,6%,1%,-2%,0%
CC1(C)C2CC=C(/C=N/NC(=O)c3ccccc3O)C1C2 (centres undefined),7.6µM*,-15%,0%,-1%,-3%
Cn1cccc1C(=O)OCC(=O)c1cc2ccccc2o1,12µM*,5%,22%,16%,11%
COCCn1c(C)c(C)c2c(NCCc3ccccc3)ncnc21,0.85µM*,.,?,0.35µM*,0.5µM*
CCc1nn(CC(=O)NC2CC2)c(=O)c2cc3ccccc3n12,6%,.,.,.,.
CC1CCc2nc(NC(=O)C3CCCO3)sc2C1 (centres undefined),2.1µM*,2µM*,1.2µM*,0.5µM*,0.5µM*
CCS(=O)(=O)c1ccc2c(c1)N(S(=O)(=O)c1ccc(Cl)cc1)CC(C(=O)O)O2 (centres undefined),-7%,9%,1%,0%,-1%
C/C(CC(=O)Nc1ccccn1)=N\NC(=O)c1ccccc1O,17µM*,.,16µM*,1%,2%
O=C(COc1ccc(Br)cc1)Nc1ccc(-c2nnc(-c3ccco3)o2)cc1,1%,8.9µM*,13%,4µM*,2.2µM*
CCSc1nnc(-c2ccc(OC)cc2)o1,7.6µM*,11µM*,7.1µM*,2.8µM*,2.8µM*
CC1=NN(C(N)=S)C(=O)C1N=Nc1cccc([N+](=O)[O-])c1 (centres undefined),12µM*,.,2%,3.5µM*,?
COc1cc2ncnc(NCc3cccs3)c2cc1OC,4%,-23%,1%,-10%,-1%
COc1ccccc1N1CCN(C(=O)C(CCSC)NS(=O)(=O)c2ccc3c(c2)oc(=O)n3C)CC1 (centres undefined),-4%,.,.,.,.
C/C(=N\Nc1ccc(Cl)c(C(=O)O)c1)c1ccc2c(c1)OCO2,15µM*,16µM*,?,2.2µM*,1.6µM*
